Bioassay records deposited in PubChem by several laboratories.
CCHFV vOTU inh = blocks the CCHF virus ovarian tumor domain protease; CCHFV vOTU protease, Pep-AMC fluorescence; 0.55% of 370,000 active; inhibition, % at 11.5 µM; in the data active means inhibition above about 30%; further: 0% = vehicle wells with enzyme and 100% = no enzyme wells
Anthrax LF inh2 = anthrax lethal factor protease inhibition; 0.12% of 360,000 active; P15917; AID 588501; inhibition, % at 10 µM; multiplex microsphere protease cleavage assay, LF; further: plate controls were buffer without enzyme for full effect and enzyme alone for no effect
Target sequence (P15917 whole entry, looked up): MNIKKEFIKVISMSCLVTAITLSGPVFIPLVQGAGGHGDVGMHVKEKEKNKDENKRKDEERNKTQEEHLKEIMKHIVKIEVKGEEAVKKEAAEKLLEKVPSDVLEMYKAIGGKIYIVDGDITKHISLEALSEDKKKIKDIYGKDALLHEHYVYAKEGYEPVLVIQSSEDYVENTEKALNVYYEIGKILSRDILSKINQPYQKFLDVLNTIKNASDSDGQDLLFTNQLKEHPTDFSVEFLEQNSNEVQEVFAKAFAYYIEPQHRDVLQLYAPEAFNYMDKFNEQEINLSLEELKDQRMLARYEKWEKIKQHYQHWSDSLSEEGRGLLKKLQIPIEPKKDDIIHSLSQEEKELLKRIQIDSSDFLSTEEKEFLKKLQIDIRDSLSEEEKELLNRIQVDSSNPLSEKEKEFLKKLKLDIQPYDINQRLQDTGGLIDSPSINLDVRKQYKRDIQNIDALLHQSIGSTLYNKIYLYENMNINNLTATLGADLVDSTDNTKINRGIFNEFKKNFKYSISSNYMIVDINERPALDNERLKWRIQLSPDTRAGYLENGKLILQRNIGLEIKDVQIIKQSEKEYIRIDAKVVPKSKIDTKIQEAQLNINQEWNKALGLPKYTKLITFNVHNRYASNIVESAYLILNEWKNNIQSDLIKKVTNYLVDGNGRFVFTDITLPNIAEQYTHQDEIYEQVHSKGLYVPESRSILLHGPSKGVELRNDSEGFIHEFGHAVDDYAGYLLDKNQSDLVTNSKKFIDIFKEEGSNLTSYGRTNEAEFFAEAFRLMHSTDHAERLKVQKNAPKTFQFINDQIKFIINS
Bead autofluor = flagged as autofluorescent in microsphere protease counterscreen | 3.1% of 360,000 active | compound autofluorescence counterscreen, microsphere flow cytometry; hits give high values | fluorescence intensity (test concentration not listed); in the data active means fluorescence intensity above about 16000; inconclusive means no clear call, values can overlap the other calls
BoNT F protease = BoNT F light chain protease inhibition; 0.22% of 360,000 active; inhibition, % at 10 µM; Multiplex microsphere protease cleavage assay, flow cytometry; in the data active means inhibition above about 35%, passing the limit was not always enough; inconclusive means no clear call, values can overlap the other calls; further: plate controls were buffer without enzyme for full effect and enzyme alone for no effect
SARS 3CLpro inh-1 = SARS-CoV 3CLpro protease inhibition; P0C6X7; recombinant SARS-CoV 3CLpro, quenched FRET peptide cleavage; inhibition, % at 6 µM; 0.14% of 290,000 active; in the data active means inhibition above about 12%
BoNT A protease = BoNT A light chain protease inhibition | multiplex microsphere protease substrate cleavage, flow cytometry | inhibition, % at 10 µM | 0.17% of 360,000 active; further: plate controls were buffer without enzyme for full effect and enzyme alone for no effect
SARS 3CLpro inh-2 = confirmation of SARS coronavirus 3C-like protease inhibitors. inhibition, % at 6 µM. shares compounds with SARS 3CLpro inh-1. QFRET protease activity assay, 3CLpro. 36% of 380 active; in the data active means inhibition above about 13%
Active calls of the source: *; ? = inconclusive; . = no result shown. Sampled rows, rich in hits. Any-hit rate of the full collection: about 3.9%. Unless noted, no stated cut-off is given here; in the data, active means inhibition above about 30%; inconclusive means no clear call, values can overlap the other calls; inactive means below that.

SMILES | CCHFV vOTU inh | Anthrax LF inh2 | Bead autofluor | BoNT F protease | SARS 3CLpro inh-1 | BoNT A protease | others
c1coc(-c2nn3c(-c4ccco4)nnc3s2)c1 | -5 | . | . | . | 6 | .
Cc1ccc(S(=O)(=O)c2nc(NN(C)C)sc2Cl)cc1 | 6 | 4 | 4390 | -10 | 1 | 0
Cc1ccc(C2=NNC3(CCOC(C)(C)C3)S2)cc1 (stereo not drawn) | 6 | -1 | 2470 | -8 | 1 | -1
O=C1C(=O)N(C/C=C/c2ccccc2)c2ccccc21 | -2 | 0 | 3126 | 23 | 34* | 1 | SARS 3CLpro inh-2=36*
CC(=O)NC1C(=O)N(CCN2CCOCC2)c2ccc(Br)cc21 (stereo not drawn) | -1 | -21 | 4022 | -37 | 14* | -7 | SARS 3CLpro inh-2=47*
CCOc1ccc(C(=O)NCC(c2ccco2)N2CCOCC2)cc1 (stereo not drawn) | -5 | . | . | . | . | .
COCc1[nH]nc2c1C(c1ccc(F)cc1F)C(C#N)=C(N)O2 (stereo not drawn) | 18 | 2 | 7050 | -5 | . | -2
CCN(CC)C(=O)c1ccc(Nc2nnc(C)c3ccccc23)cc1 | -3 | 0 | 24503* | -3 | 6 | -2
O=C(c1ccncc1F)N1CCC(n2nnc3ncccc32)CC1 | 3 | . | . | . | . | .
O=C(NCCc1ccccc1)C1CCN(c2nc3ccccc3o2)CC1 | . | -2 | 12206 | -24 | -1 | -2
FC(F)(F)c1cc(-c2ccco2)nc(N2CCN(Cc3ccccc3)CC2)n1 | 6 | -4 | 21755* | -9 | 4 | -6
CC1(C(=O)NCc2cccc3ccccc23)CCN1CCc1ccccc1 (stereo not drawn) | 11 | 1 | 3600 | -1 | . | 0
O=C(O)c1cccc(NC(=O)c2ccc(N3C(=O)c4ccc(C(=O)Nc5cccc(C(=O)O)c5)cc4C3=O)cc2)c1 | 5 | -4 | 4355 | -4 | 2 | -1
Cc1ccc(C(=O)CSc2nnc(CNc3ccc(C)cc3C)n2Cc2ccco2)cc1 | 1 | -4 | 4329 | -5 | 13* | -1 | SARS 3CLpro inh-2=5
COc1ccc(C2C(=O)N(C3CCCCC3)CC(=O)N2CC2COc3ccccc3O2)cc1 (stereo not drawn) | -6 | -2 | 21276* | 7 | 2 | 5
C=CCNC(=S)NNC(=O)Cn1c(-c2ccccc2)cc(=O)n2ncnc12 | 8 | 32* | 3880 | ? | -2 | -3
CN1CCN(CCc2nc3cc(NC(=O)c4ccco4)ccc3n2C)CC1 | 6 | . | . | . | 2 | .
CCN(CC)CCOc1nc(C)nc2c1oc1ccccc12 | -15 | -7 | 4333 | 11 | -3 | -1
Cc1ccc(C2CC(c3cccs3)=NN2C(=O)CCl)cc1 (stereo not drawn) | 10 | -5 | 14263 | 31 | 55* | 1 | SARS 3CLpro inh-2=70*
C=CCN1[C@H](C#N)[C@@H](c2ccc(Br)cc2)[C@H]1CO | -8 | . | . | . | . | .
O=Cc1c(C(=O)O)n(CC(=O)O)c2ccccc12 | 6 | -1 | 2485 | -6 | 13* | -1 | SARS 3CLpro inh-2=-1
Cc1ccc(C)c(S(=O)(=O)Nc2cc(SCC(=O)O)c(O)c3ccccc23)c1 | . | -1 | 2074 | 1 | 10 | 1
C=CCN1/C(=C(\C#N)C2=NS(=O)(=O)c3ccccc32)N(C)c2ccccc21 | 13 | -2 | 16828* | 2 | -2 | -1
COc1ccc2c(c1)C(=O)C(=O)N2CC1COc2ccccc2O1 (stereo not drawn) | -12 | -1 | 2811 | 4 | 35* | 2 | SARS 3CLpro inh-2=40*
O=C(CCCn1c(SCC(=O)NCC2CCCO2)nc2ccccc2c1=O)NCC1CCCO1 (stereo not drawn) | -1 | -1 | 20974* | -4 | 3 | -2
SMILES | CCHFV vOTU inh | Anthrax LF inh2 | Bead autofluor | BoNT F protease | SARS 3CLpro inh-1 | BoNT A protease | others
O=C1C(Cl)=C(NCCCN2CCOCC2)C(=O)c2ccccc21 | 17 | -6 | 3851 | -4 | . | 0
CCCCOCCCNC(=O)C[C@@H]1C(=O)N(CCc2ccc(Cl)cc2)C2=CCCCC[C@]21C(=O)OC | 8 | . | . | . | . | .
C/C(=N\N=C(/N)SC1CC(=O)N(c2ccc(Cl)cc2)C1=O)c1cccs1 (stereo not drawn) | 13 | -5 | 11354 | 3 | 13* | 0 | SARS 3CLpro inh-2=9
COc1ccc(N2CCN(C(=O)c3ccc(NS(=O)(=O)c4ccc(F)c(F)c4)cc3)CC2)cc1 | 9 | -1 | 17709* | -6 | -1 | -4
CN1CCN(C(=O)c2cc([N+](=O)[O-])cc([N+](=O)[O-])c2)CC1 | 4 | 2 | 3260 | 3 | 3 | -5
Cc1ccc(NC(=O)c2csc(-c3ccccc3)c2C)cc1 | -1 | 2 | 23926* | 0 | -2 | 0
COc1ccc2c(c1)C(=O)C1(CC2)OC1c1cccnc1 (stereo not drawn) | 7 | 2 | 4353 | -6 | . | -1
CCc1ccc(C(=O)COc2ccc(NC(C)=O)cc2)cc1 | -1 | -1 | 24015* | -2 | -9 | 0
CCN1CCN(C(=O)c2ccc3c(=O)n(C4CCCC4)c(=S)[nH]c3c2)CC1 | -2 | -9 | 9141 | 2 | -2 | 0
CC1(C)CC(=O)C=C(NNC(=O)c2ccccc2O)C1 | -15 | -4 | 16377* | -1 | -1 | -1
COc1ccccc1N1CC(C)(C)C(=O)N(C(=O)c2ccc(C)cc2)C1=S | -6 | -4 | 5866 | -3 | 1 | -1
Cc1cccc(N2C(N)=C(C#N)C(C#N)(C#N)C2c2ccccc2)c1 (stereo not drawn) | 18 | -4 | 2850 | -8 | 14* | -1 | SARS 3CLpro inh-2=4
CCCN(c1ccc(OCC)cc1)S(=O)(=O)c1ccc2c(c1)CCN2C(=O)CCC(=O)O | -5 | 1 | 9170 | 0 | 10 | -2
COc1ccc(COc2ccc(C3C(S(=O)(=O)c4ccccc4)CON3C)cc2OC)cc1 (stereo not drawn) | 12 | -1 | 4682 | -3 | 14* | 0 | SARS 3CLpro inh-2=4
COc1ccc(/C=C/C(=O)c2cc(Cl)ccc2O)c(OC)c1 | -56 | -12 | 6049 | -8 | 6 | -1
CCOc1ccc(NC(=O)CSc2nc3ccccc3c(=O)n2CCCC(=O)NCC2CCCO2)cc1 (stereo not drawn) | -4 | -5 | 4218 | -9 | 6 | -1
COc1ccc(N(Cc2cc3ccccc3[nH]c2=O)S(=O)(=O)c2ccc(OC)cc2)cc1 | 5 | -2 | 5727 | -3 | 16* | 0 | SARS 3CLpro inh-2=6
COCCNC(=O)C(c1cccc(OC)c1)N(Cc1cccs1)C(=O)Cn1nnc2ccccc21 (stereo not drawn) | 9 | -3 | 3572 | -17 | 32* | 0 | SARS 3CLpro inh-2=35*
COc1ccc(C(=O)n2c(SC)nc3cc4c(cc32)OCCO4)cc1 | 9 | -3 | 10562 | 12 | 12* | 2 | SARS 3CLpro inh-2=92*
CC(C)CS(=O)(=O)C1=NSC2=NC(=O)/C(=C\c3ccc(OC(=O)c4ccco4)cc3)C(=N)N21 | 5 | 1 | 4599 | -4 | 13* | -2 | SARS 3CLpro inh-2=-1
O=C1C(=O)N(CCCc2ccccc2)c2ccccc21 | . | 6 | 3109 | ? | 19* | -2 | SARS 3CLpro inh-2=22*
CC1(C(=O)NS(=O)(=O)c2cccc(C#N)c2)CCN1C(=O)CCc1ccccc1 (stereo not drawn) | -4 | -8 | 3688 | 6 | . | 0
CCn1c(SCC(=O)N/N=C/C=C\c2ccccc2[N+](=O)[O-])nc2ccccc21 | 5 | 1 | 22694* | -2 | 0 | ?
COc1ccccc1-c1nn2c(-c3ccco3)nnc2s1 | -5 | 2 | 21284* | 4 | -5 | 3
